SMILES strings stand for the structures. Inconclusive results are not listed. Values without a mark were called inactive. Active and inactive are the calls of the source. The call rests on the fitted dose curve; in most records, active means well fitted cell-killing curve with a large enough effect; inconclusive means small, poorly fitted or top-dose-only effect, or effect the other way; inactive means no such curve, though single readings can be large or run the other way. *1 amine or outer side, *2 acyl side, *3 side chain or, on linkers, in order; H or OH if unused. Where a SMILES comes first, the peptide text is derived from it. Bridges are numbered along the chain shown (N, C = ends). Roman numbers before positions name the chains, in order. [ ]: non-standard residue; d: D form. Actinocin(9to1) = Cc1c2oc3c(C)ccc(C(=O)[*:1])c3nc-2c(C(=O)[*:2])c(N)c1=O; NMeV = CN[C@H](C(=O)O)C(C)C; Sar = CNCC(=O)O
On the % scale 0 is the no-effect control and ±100 the full control effect; potency means the concentration at half of the fitted maximal effect.

The test concerns Jar. In words: Confirmatory qHTS for gynecologic anti-cancer compounds from libraries of approved drugs and bioactive compounds. Further: nearly all actives have a fitted effect of over 55% in size. Conditions: gynecologic cancer cell panel viability, ATPlite luminescence, 48 h; series mostly up to 57.6 µM; activity change, negative = viability loss: at the top concentration. From the text: National Center for Advancing Translational Sciences [NCATS] Assay Overview: Chemotherapeutic drug responses vary from cancer to cancer and from patient to patient. These variations could be caused by a number of factors including patient genomic background, tumor mutations, tumor heterogeneity, and aspects of drug treatment. Chemotherapeutic drug resistance is also a common issue and can lead to ineffective treatment and patient death. Here we have profiled the cell killing effects of thousands of compounds to characterize the responses in three gynecological cancers, identify cancer-selective compounds, and understand the diversity of responses to these compounds from pan-cancer suppressors to single cell line selective compounds. In this assay, we screened a 7,914 compound drug library that included approved drug and bioactive compounds in six ovarian, three cervical, and two placental cancer cell lines using the ATPlite assay for cell viability. ATPlite is a luminescence based assay reliant on the conversion of a luciferase substrate to light in the presence of ATP. As a cytotoxic compound will suppress growth and decrease the number of cells, the concentration of ATP will decrease, and less light signal will be detected in the well. Hits were selected from the primary screen for follow-up confirmation. For the confirmation screens, the ovarian cancer cell lines included CAOV-3, SK-OV-3, SW 626, ES-2, PA-1, and TOV-21G. The cervical cancer cell lines included HeLa, Ca Ski, and C-33 A. The placental cancer cell lines included JEG-3 and JAR. HEK 293T cells were used as the control cell line to determine the selectivity index. The ATPlite assay was used to determine the IC50 values.
Assay Protocol Summary: 1,000 cells in 4 uL of media were dispensed into white, solid bottom 1536-well plates using a Multidrop Combi (Thermo Scientific). The Assay plates were incubated for 16 hours at 37 C with 5% CO2 in assay plates, followed by the addition of 23 nL of DMSO or drug dissolved in DMSO. . Each compound was assayed in 11 concentrations (1:3 dilution) from 57.5 uM to 0.977 nM, using the automated Wako 1536 Pin Tool workstation and incubated at 37 C with 5% CO2 48 hours. 4 uL of ATPlite, the ATP monitoring reagent, was then added to the each well of the assay plates using the Multidrop Combi reagent dispenser followed by incubation for 15 minutes at room temperature. The resulting luminescence was measured using the ViewLux plate reader.
A general note: qHTS replaces the single test concentration by a dilution series.
Regarding `Cc1cnc(Nc2cccc(CN3CCOCC3)c2)nc1Nc1cccc(S(=O)(=O)NC(C)(C)C)c1`, the Potency was 21.7 µM (active). In the case of `Cc1nc(N)nc(N)c1-c1ccc(Cl)c(Cl)c1`, the Potency was 4.85 µM (active). Same read-out and setting: as for `Cc1cnc(Nc2ccc(CN3CCOCC3)cc2)nc1Nc1cccc(S(=O)(=O)NC(C)(C)C)c1`, the figure is 9.68 µM (active). With `C#C[C@]1(O)CC[C@H]2[C@@H]3CCC4=CC(=O)CC[C@@H]4[C@H]3CC[C@@]21CC`, the “activity change, negative = viability loss” value is 7.43%. Turning to `CCOc1cc2ncc(C#N)c(Nc3ccc(F)c(Cl)c3)c2cc1NC(=O)/C=C/CN(C)C`, the Potency is 1.72 µM (active). The same measure, in the same setting: as for `CNC(=O)c1nn(C)c2c1C(C)(C)Cc1cnc(Nc3ccc(N4CCN(C)CC4)cc3)nc1-2`, the figure is 1.72 µM (active); as for `NC(=O)c1ccc2nc(-c3ccc(Oc4ccc(Cl)cc4)cc3)[nH]c2c1`, 24.3 µM (active).

For `Cc1cc(C(=O)N2CCN(c3cccc(Cl)c3)CC2)n(-c2ccccc2)n1`, the Potency is 1.72 µM (active). `CN(C)C(CCOc1cccc2ccccc12)c1ccccc1` (stereo not given): the “activity change, negative = viability loss” value was 2.73%.

`COc1ccc2c(c1OC)C(=O)O[C@@H]2[C@H]1c2c(cc3c(c2OC)OCO3)CCN1C`: the Potency is 30.6 µM (active).

Turning to `CCOc1ccc(Nc2nc(-c3c(C)nc4ccccn34)cs2)cc1`, the Potency is 0.0243 µM (active). `CCC1=CC2CN(C1)Cc1c([nH]c3ccccc13)[C@@](C(=O)OC)(c1cc3c(cc1OC)N(C)[C@H]1[C@@](O)(C(=O)OC)[C@H](OC(C)=O)[C@]4(CC)C=CCN5CC[C@]31[C@@H]54)C2` (stereo not given in full): the Potency was 0.133 µM (active). Still for that read-out and setting: as for `COc1cc(N2CCC(N3CCN(C)CC3)CC2)ccc1Nc1ncc(Cl)c(Nc2ccccc2S(=O)(=O)C(C)C)n1`, the figure is 17.2 µM (active). In the case of `CO[C@@]12[C@H](COC(N)=O)C3=C(C(=O)C(C)=C(N)C3=O)N1C[C@@H]1N[C@@H]12`, the “activity change, negative = viability loss” value is 44.4%. For the compound `COC(C)(C)CCn1nc(Nc2c(C)cccc2C)c2cnc(Nc3ccc(OCCN4CCCC4)c(F)c3)nc21`, the Potency was 27.3 µM (active). Turning to `CC(C)n1nc(-c2cc3cc(O)ccc3[nH]2)c2c(N)ncnc21`, the Potency was 5.44 µM (active). Take `CN(C)CC/C=C1\c2ccccc2COc2ccccc21`: the “activity change, negative = viability loss” value is -9.39%.

Turning to `O=c1cc(CN2CCOCC2)occ1OCCCCCSc1ccnc2cc(C(F)(F)F)ccc12`, the Potency was 7.69 µM (active).

`CC(C)n1c(/C=C/[C@@H](O)C[C@@H](O)CC(=O)O)c(-c2ccc(F)cc2)c2ccccc21`: the Potency is 10.9 µM (active).

Take `NC(=O)c1cnc(-c2ccc(C3(N)CCC3)cc2)c(-c2ccccc2)c1`: the Potency was 27.3 µM (active). In the case of `C1CCC(C(CC2CCCCN2)C2CCCCC2)CC1` (stereo not given), the Potency was 24.3 µM (active).

Take `CN(C)CCC(CSc1ccccc1)Nc1ccc(S(=O)(=O)NC(=O)c2ccc(N3CCN(Cc4ccccc4-c4ccc(Cl)cc4)CC3)cc2)cc1[N+](=O)[O-]` (stereo not given): the Potency was 8.63 µM (active). For the compound `Nc1ccccc1NC(=O)c1ccc(CNC(=O)OCc2cccnc2)cc1`, the Potency is 4.32 µM (active).

Turning to `Cn1cnc([N+](=O)[O-])c1Sc1ncnc2nc[nH]c12`, the Potency was 27.3 µM (active). Regarding `CS(=O)(=O)c1ccc(-c2cnc(N)c(C(=O)Nc3ccccc3)n2)cc1`, the “activity change, negative = viability loss” value was -4.41%. `Cn1cnc2c(F)c(Nc3ccc(Br)cc3F)c(C(=O)NOCCO)cc21`: the “activity change, negative = viability loss” value was 5.2%.

As to `CC(C)Oc1ccc(C(=O)NC(CNC(=O)CN(C)C)Cc2ccc(-c3cn4cccc(C(C)O)c4n3)cc2)cc1Cl` (stereo not given), the Potency was 0.172 µM (active).

With `Cc1c2oc3c(C)ccc(C(=O)N[C@@H]4C(=O)N[C@H](C(C)C)C(=O)N5CCC[C@H]5C(=O)N(C)CC(=O)N(C)[C@@H](C(C)C)C(=O)O[C@@H]4C)c3nc-2c(C(=O)N[C@@H]2C(=O)N[C@H](C(C)C)C(=O)N3CCC[C@H]3C(=O)N(C)CC(=O)N(C)[C@@H](C(C)C)C(=O)O[C@@H]2C)c(N)c1=O` (I: T[dV]P[Sar][NMeV] / II: T[dV]P[Sar][NMeV]; ester I:1-I:C, II:1-II:C; linker I:N-II:N via Actinocin(9to1)), the Potency is 1.72 µM (active). The same measure, in the same setting: as for `CN1CCN(c2ccc(OC(F)(F)F)c(Nc3ncc4c(n3)-c3c(c(C(N)=O)nn3CCO)CC4)c2)CC1`, the figure is 0.153 µM (active); as for `CCCCc1nc2cc(/C=C/C(=O)NO)ccc2n1CCN(CC)CC`, 1.22 µM (active). For `CNC(=O)c1ccccc1Sc1ccc2c(/C=C/c3ccccn3)n[nH]c2c1`, the Potency is 19.3 µM (active).

Regarding `COc1ccc(-c2nc3ccc(C4=NNC(=O)CC4C)cc3[nH]2)cc1` (stereo not given), the Potency was 21.7 µM (active). In the case of `Cc1nc(NC(=O)N2CCCC2C(N)=O)sc1-c1csc(C(C)(C)C)n1` (stereo not given), the Potency is 21.7 µM (active). On the same count and under the same terms, under `Cn1c(=O)c(-c2c(Cl)cccc2Cl)cc2cnc(Nc3cccc(C(=O)O)c3)nc21` stands 2.43 µM (active); under `CC(=O)O[C@H]1C(=O)[C@@]2(C)[C@H]([C@H](OC(=O)c3ccccc3)[C@]3(O)C[C@H](OC(=O)[C@H](O)[C@@H](NC(=O)c4ccccc4)c4ccccc4)C(C)=C1C3(C)C)[C@]1(OC(C)=O)CO[C@@H]1C[C@@H]2O`, 0.0366 µM (active). The same measure, in the same setting: under `Cc1nc(N)ncc1-c1nc(N2CCOCC2)c2sc(C(C)(C)O)cc2n1` stands 7.69 µM (active); under `CC[C@@]1(O)C(=O)OCc2c1cc1n(c2=O)Cc2cc3c(CN(C)C)c(O)ccc3nc2-1`, 7.69 µM (active); under `CCCC(=O)O[C@]1(C(=O)CCl)[C@@H](C)C[C@H]2[C@@H]3CCC4=CC(=O)C=C[C@]4(C)[C@@]3(F)C(=O)C[C@@]21C`, 43.2 µM (active).

Turning to `Cn1cnc2c(F)c(Nc3ccc(Br)cc3Cl)c(C(=O)NOCCO)cc21`, the “activity change, negative = viability loss” value is 16.4%. Take `O=C(/C=C/c1cccc(S(=O)(=O)Nc2ccccc2)c1)NO`: the Potency is 0.943 µM (active).
